High-throughput results as filed in PubChem BioAssay.
TDP1 block – TDP1 (human) enzyme inhibition; recombinant TDP1, AlphaScreen DNA substrate cleavage; hit rate 0.28% among 350,000; Q9NUW8; Potency, µM (titrated, usually from 130 µM), without a hit: at the top dose activity change, negative = inhibition, actives largely listed as inhibitors; also: % is scaled to controls: 0 for no effect and ±100 for the full control effect; nearly all actives have a fitted effect of over 40% in size
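Recombinant human Tdp1 (E. coli-expressed, 1 nM final) preincubated with compounds 15 min at room temperature, then 5'-biotin/3'-phosphotyrosine-FITC DNA substrate (15 nM final) added for 5 min. AlphaScreen beads (10 ug/ml final) added 10 min; cleavage lowers signal.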
BAZ2B block – blocks human BAZ2B. hit rate 4.4% among 360,000. Q9UIF8. AID 504333. AlphaScreen BAZ2B-H3K14Ac peptide displacement. Potency, µM (top dose mostly 114 µM), inactives show at the top dose activity change, negative = inhibition, usual class: inhibitors; also: % is scaled to controls: 0 for no effect and ±100 for the full control effect; nearly all actives have a fitted effect of over 60% in size
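In this displacement format the biotinylated H3(5-23) peptide acetylated at Lys14 serves as ligand at 50 nM, with BAZ2B at 50 nM in PBS pH 7.4 containing 0.01% Tween-20. Donor and acceptor beads are 10 ug/mL final.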
G9a inh – inhibitors of human histone lysine methyltransferase G9a | Q96KQ7 | G9a H3K9 monomethylation, AlphaScreen, 2 h | Potency, µM (titrated, usually from 102 µM), without a hit: at the top dose activity, negative = inhibition, most hits filed as inhibitors | hit rate 8.8% among 350,000; also: % is scaled to controls: 0 for no effect and ±100 for the full control effect; nearly all actives have a fitted effect of over 75% in size
Target sequence (Q96KQ7 913-1193 limits assumed): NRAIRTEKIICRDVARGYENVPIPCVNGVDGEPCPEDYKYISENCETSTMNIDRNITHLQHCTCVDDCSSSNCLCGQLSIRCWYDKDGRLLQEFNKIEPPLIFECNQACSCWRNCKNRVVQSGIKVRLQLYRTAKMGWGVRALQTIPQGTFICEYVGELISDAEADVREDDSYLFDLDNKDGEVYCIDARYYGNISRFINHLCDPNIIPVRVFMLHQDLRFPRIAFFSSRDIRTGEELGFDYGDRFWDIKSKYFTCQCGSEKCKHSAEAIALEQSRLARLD
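Chemiluminescent proximity detection of H3K9 monomethylation, read after 10 min bead incubation in the dark. Reaction: 20 nM G9a, 500 nM biotin-H3K9 peptide, 20 uM SAM cofactor, 2 h, room temperature, following 15 min enzyme-compound preincubation.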
Sfp inh – inhibitors of Bacillus subtilis Sfp phosphopantetheinyl transferase. Potency, µM, without a hit: largest response in the series, negative = inhibition, actives largely listed as inhibitors. Q9F4F7. hit rate 3.5% among 310,000. Biochemical Sfp PPTase activity, qHTS;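 also: the enzyme is Sfp with the accession as filed and its product quenches rhodamine fluorescence; 0% = enzyme reaction without inhibitor and -100% = no enzyme wells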
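With Hepes-Na pH 7.6 buffer containing 10 mM MgCl2, Sfp (15 nM) modified BHQ-2-YbbR (12.5 uM) using rhodamine-CoA (5 uM). Two reads 30 minutes apart at 525/598 nm yielded each well's rate.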
JMJD2A Tudor – inhibitors of human JMJD2A Tudor domain | Potency, µM (doses to about 114 µM), for the others: at the top dose activity change, negative = inhibition, usual class: inhibitors | hit rate 4.4% among 390,000 | AlphaScreen JMJD2A-Tudor / H3K4me3 peptide binding | O75164 | AID 504339; also: % is scaled to controls: 0 for no effect and ±100 for the full control effect; nearly all actives have a fitted effect of over 50% in size
HP1b chromo inh – inhibitors of HP1-beta chromodomain binding to methylated histone tails; P83916; AlphaScreen HP1-beta / biotin-H3K9me3 peptide binding; Potency, µM (doses to about 114 µM), without a hit: top-dose activity change, negative = inhibition, hits mostly inhibitors; hit rate 0.56% among 390,000; AID 540317; also: nearly all actives have a fitted effect of over 70% in size
Target sequence (P83916 whole entry, looked up): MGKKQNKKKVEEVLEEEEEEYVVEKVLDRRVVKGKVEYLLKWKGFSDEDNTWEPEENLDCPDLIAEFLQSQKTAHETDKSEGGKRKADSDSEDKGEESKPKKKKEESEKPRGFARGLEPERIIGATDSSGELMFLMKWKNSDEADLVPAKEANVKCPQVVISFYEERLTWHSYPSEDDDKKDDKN
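Compound inhibition of the preformed complex between 50 nM HP1-beta and 50 nM biotinylated H3K9me3 peptide was read by AlphaScreen. Buffer was PBS pH 7.4 with 0.01% Tween-20. Incubations ran 30 min at room temperature, with 10 ug/mL donor/acceptor beads.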
Active calls of the source: *; [ ] = another dose, or the depositor's remark. An excerpt weighted towards active compounds, which were near 12% of everything screened. Calls follow the shape of the dose curve; as a rule, active = well fitted curve in the direction sought with a large enough effect; inconclusive = small, poorly fitted or top-dose-only effect, or another doubt; inactive = no such curve, though single readings can be large; an effect the other way counts as inactive or inconclusive. Potency is read from the fitted curve at half-maximal effect.

Screening COc1cc2c(cc1OC)CN(C(=O)C1CCC(=O)N(CCCN3CCOCC3)C1)CC2 (centres undefined) returned TDP1 block 0.9%, BAZ2B block -3.3%, Sfp inh 7.5%, JMJD2A Tudor -9.8% and HP1b chromo inh 29.7%.
For Cn1nc(-c2ccccn2)nc2c(=O)n(C)c(=O)nc1-2 the results were TDP1 block -1.2%, BAZ2B block 10µM*, G9a inh 14.1µM*, Sfp inh 50.1µM*, JMJD2A Tudor 11.2µM* and HP1b chromo inh 19.5%.
`CCN(c1ccc(NC(=O)COC(=O)c2cc3ccccc3oc2=O)cc1)C(C)C` gave TDP1 block 5.9%, BAZ2B block 31.6µM*, G9a inh 22.4µM*, Sfp inh 3.6%, JMJD2A Tudor 28.2µM* and HP1b chromo inh inconclusive.
Cc1ccccc1NC(=O)Cn1c(=O)n(Cc2ccc3c(c2)OCO3)c(=O)c2ccc(C(=O)NC3CCCCC3)cc21 was read as TDP1 block -7.0%, G9a inh 5.9%[59 µM], JMJD2A Tudor -14.0% and HP1b chromo inh 19.3%.
Screening Cn1c(=O)n(C)c2cc(N3CCOCC3)c(NC(=O)c3ccc(C(C)(C)C)cc3)cc21 returned TDP1 block 2.5%, BAZ2B block -13.1%, G9a inh -41.7%[59 µM], JMJD2A Tudor -20.9% and HP1b chromo inh 11.5%.
For CC(C)CCOc1ccc(C2N=C(N)Nc3nc4ccccc4n32)cc1 (centres undefined) the results were TDP1 block 9.7%, BAZ2B block 0.5%, G9a inh 2.2%[59 µM], JMJD2A Tudor -20.1% and HP1b chromo inh 20.9%.
For COc1ccc(NC(=O)c2ccc3oc(=O)c(S(=O)(=O)c4ccc(C)cc4)cc3c2)cc1OC the results were TDP1 block 4.6%, BAZ2B block -19.2%, G9a inh 7.4%[59 µM], JMJD2A Tudor -18.5% and HP1b chromo inh 7.2%.
`COc1ccc(-c2nc3ccccc3c(=O)n2Cc2ccccc2)cc1OCc1ccc(NC(C)=O)cc1` gave TDP1 block 2.7% and JMJD2A Tudor inconclusive.
Screening Fc1ccc(N2CCN(C3=Nc4cccc5cccc3c45)CC2)cc1 returned TDP1 block 6.0%, BAZ2B block 35.5µM*, G9a inh 39.8µM*, Sfp inh 7.5%, JMJD2A Tudor 25.1µM* and HP1b chromo inh inconclusive.
Cc1nnc2ccc(-c3cccc(NS(=O)(=O)c4ccccc4[N+](=O)[O-])c3)nn12 was read as TDP1 block -5.9%, BAZ2B block -33.7%, G9a inh 50.1µM*, JMJD2A Tudor 2.0% and HP1b chromo inh 27.7%.
CCC(C)NC(=O)CN1C(=O)c2cccnc2Oc2ccc(C)cc21 (centres undefined) was read as TDP1 block 0.0%, BAZ2B block 12.9%, G9a inh -5.3%[59 µM], JMJD2A Tudor 50.1µM* and HP1b chromo inh 39.7%.
CCOc1ccc(CN(C)C(=O)CNC(=O)C2CCCCC2)cc1OC was read as TDP1 block -0.9%, BAZ2B block -3.8%, G9a inh 7.8%, Sfp inh -1.7%, JMJD2A Tudor -1.4% and HP1b chromo inh 21.6%.
CCCC(NC(=O)C(C)N1CCN(S(=O)(=O)c2ccccc2)CC1)c1ccccc1 (centres undefined) was read as TDP1 block 0.1%, BAZ2B block -4.5%, G9a inh 21.3%[59 µM], JMJD2A Tudor -18.0% and HP1b chromo inh 30.1%.
`O=C(O)c1cccc(N2C(=O)c3ccc(C(=O)c4cccc([N+](=O)[O-])c4)cc3C2=O)c1` gave BAZ2B block -17.6%, G9a inh 56.2µM*, Sfp inh -3.0%, JMJD2A Tudor -14.0% and HP1b chromo inh 34.8%.
`COc1ccc(CCNc2nc(SCc3ccc(F)cc3)nc3ccccc23)cc1OC` gave TDP1 block 0.5%, BAZ2B block 19.0%, G9a inh -2.7%[59 µM], JMJD2A Tudor -19.0% and HP1b chromo inh 55.2%.
For CNC(=O)c1ccc2nc(-c3cccc(C)c3)c(-c3cccc(C)c3)nc2c1 the results were TDP1 block 2.5%, JMJD2A Tudor -20.8%[57.1 µM] and HP1b chromo inh 4.6%[57 µM].
For CC(C)CC(=O)Nc1ccc2nc(SCC(=O)N3CCOCC3)sc2c1 the results were TDP1 block -0.5%, BAZ2B block -6.1%, G9a inh -36.9%[59 µM], JMJD2A Tudor -7.9% and HP1b chromo inh 39.0%.
`CCn1c(S(=O)(=O)O)nc2ccccc21` gave TDP1 block -1.2%, BAZ2B block -4.9%, Sfp inh 7.1%, JMJD2A Tudor -2.2%[11.4 µM] and HP1b chromo inh 55.0%.
`COCCNc1nc(=S)[nH]c2cc(OC)c(OC)cc12` gave TDP1 block 0.0%, BAZ2B block -28.2%, G9a inh 35.5µM*, Sfp inh -11.4%, JMJD2A Tudor inconclusive and HP1b chromo inh 40.4%.
`O=C1NC(=O)c2cc(Nc3ccc(F)cc3)c(Nc3ccc(F)cc3)cc21` gave TDP1 block 15.4%, G9a inh 14.1µM* and Sfp inh inconclusive.
`COCCNc1ncncc1-c1ccccc1OC` gave G9a inh -7.8%[0.501 µM] and Sfp inh 11.2%.
Screening O=C(C1CC(=O)N(c2ccc3c(c2)OCCO3)C1)N1CCN(c2ccccc2)CC1 (centres undefined) returned TDP1 block -8.8%, BAZ2B block 50.1µM*, G9a inh inconclusive, Sfp inh 4.1%, JMJD2A Tudor inconclusive and HP1b chromo inh -17.4%.
For O=C(CSc1ncccn1)NC(=O)Nc1ccc2c(c1)OCCO2 the results were TDP1 block -2.5%, BAZ2B block -15.6%, G9a inh 44.7µM*, Sfp inh 5.1%, JMJD2A Tudor -1.0% and HP1b chromo inh 46.0%.
Screening Cc1cccc(N2CCN(C(=O)c3ccc4c(c3)N(Cc3cccc(Cl)c3)C(=O)c3ccccc3S4=O)CC2)c1C (centres undefined) returned TDP1 block 3.8%, BAZ2B block -8.0%, G9a inh -16.9%[59 µM], JMJD2A Tudor -18.9% and HP1b chromo inh 36.8%.
`CSc1nsc(SCC(=O)Nc2ccccc2C(N)=O)n1` gave BAZ2B block -3.3%, G9a inh 79.4µM*, Sfp inh 2.0%, JMJD2A Tudor -6.3% and HP1b chromo inh 12.9%.
